Data from PubChem BioAssay (Tox21).
Results filed as inconclusive are left out. Calls of active or inactive are those of the source. Unless noted, calls come from the whole dose curve.

Tests used:
[1] = qHTS assay to identify small molecule antagonists of the vitamin D receptor (VDR) signaling pathway - cell viability counter screen (AID 743225; active = well fitted curve in the direction sought with a large enough effect in the repeat runs; an effect the other way counts as inactive or inconclusive; note: % is set by controls: 0 for no effect and ±100 for the full control effect; nearly all actives have a fitted effect of over 50% in size)
Method in brief: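 Viability counter screen run in the same wells as the beta-lactamase reporter assay: HEK 293T VDR-UAS-bla cells, 16 h compound exposure at 37C with 3 nM (final) 1-alpha,25-dihydroxyvitamin D3. CellTiter-Glo luminescence, 30 min, room temperature.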

[2] = qHTS assay to identify small molecule agonists of the NFkB signaling pathway - cell viability counter screen (AID 1159515); note: series mostly up to about 61 µM; % is set by controls: 0 for no effect and ±100 for the full control effect; nearly all actives have a fitted effect of over 55% in size
Method in brief: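 Luminescence from CellTiter-Glo (30 min, room temperature) gives viability, measured in the same wells as the beta-lactamase reporter read. Cells were NFkB-bla ME-180, 2,000 per well, treated 5 hr with compounds.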

[3] = qHTS assay to identify small molecule agonists of the endoplasmic reticulum stress response signaling pathway (AID 1159516; active = well fitted activation curve with a large enough effect in the signal ratio in the repeat runs, not every such curve was filed as active; the % refers to the signal ratio; note: potency is the fitted concentration of half-maximal effect; for activation: % is set by controls: 0 for no effect and ±100 for the full control effect)
Method in brief: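 Read-out is beta-lactamase cleavage of a FRET substrate (405 nm excitation; 460 and 530 nm emissions) in ESRE-bla HeLa cells after a 5 hr compound exposure at 37 C. Substrate incubation ran 2 hr at room temperature.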

[4] = qHTS assay to identify small molecule agonists of the endoplasmic reticulum stress response signaling pathway - cell viability counter screen (AID 1159517);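 note: HeLa cells carrying an ER stress response element beta-lactamase reporter; series mostly up to about 61 µM; % is set by controls: 0 for no effect and ±100 for the full control effect; nearly all actives have a fitted effect of over 50% in size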
Method in brief: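 CellTiter-Glo was added to wells already read for beta-lactamase FRET, and luminescence was recorded 30 min later. Cells: ESRE-bla HeLa, 1,500 per well, compound exposure 5 hr at 37 C.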

[5] = qHTS assay to identify small molecule antagonists of the retinoid-related orphan receptor gamma (ROR-gamma) signaling pathway - cell viability counter screen (AID 1159520; active = well fitted curve in the direction sought with a large enough effect in the repeat runs; an effect the other way counts as inactive or inconclusive; note: nearly all actives have a fitted effect of over 50% in size; note: potency is the fitted concentration of half-maximal effect; for activity, negative = cytotoxicity: % is set by controls: 0 for no effect and ±100 for the full control effect)
Method in brief: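 Tet-on ROR gamma CHO cells (1,000/well) were plated 4 hr, given compounds in DMSO for 2 hr at 37 C, then induced with 1 uM final doxycycline for 16 hr. Viability was read as ATP by CellTiter-Glo luminescence after 30 min.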

[6] = qHTS assay to identify small molecule agonists of the AP-1 signaling pathway - cell viability counter screen (AID 1159525); note: nearly all actives have a fitted effect of over 55% in size; note: potency is the fitted concentration of half-maximal effect
Method in brief: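 ME-180 AP-1-bla, 2500 cells/well, Opti-MEM + 0.5% dialyzed FBS; overnight 37 °C; cpd 15-pt titration, 5 h 37 °C; CellTiter-Glo 30 min RT; luminescence read; normalised to TOAB and DMSO controls.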

[7] = qHTS assay to identify small molecule agonists of the AP-1 signaling pathway (AID 1159526); note: potency is the fitted concentration of half-maximal effect; for activation: % is set by controls: 0 for no effect and ±100 for the full control effect
[8] = qHTS assay to identify small molecule agonists of the RXR signaling pathway - cell viability counter screen (AID 1159529; active = well fitted curve in the direction sought with a large enough effect in the repeat runs; an effect the other way counts as inactive or inconclusive; note: nearly all actives have a fitted effect of over 50% in size; note: potency is the fitted concentration of half-maximal effect; for activity change, negative = cytotoxicity: series mostly up to about 77 µM; % is set by controls: 0 for no effect and ±100 for the full control effect)
Method in brief: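 Luminescence from CellTiter-Glo (30 min, RT) measured viability in the same wells as the beta-lactamase reporter readout. Cells: GeneBLAzer RXR-alpha HEK 293T, 2% charcoal-stripped FBS. Compound exposure 16 hr, 37 C.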

[9] = molecular target: Retinoic acid receptor RXR-alpha (Homo sapiens) (UniProt P19793); assay: qHTS assay to identify small molecule agonists of the RXR signaling pathway (AID 1159527); note: % is set by controls: 0 for no effect and ±100 for the full control effect; nearly all actives have a fitted effect of over 35% in size
Method in brief: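 Agonist mode; 9-cis retinoic acid positive control. HEK 293T UAS-bla reporter cells, 2% charcoal-stripped FBS, 16 hr compound exposure at 37 C/5% CO2. LiveBLAzer B/G FRET substrate 2 hr RT; ex 405, em 460/530 nm.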

[10] = molecular target: Nuclear receptor ROR-gamma (Homo sapiens) (UniProt P51449); assay: qHTS assay to identify small molecule antagonists of the retinoid-related orphan receptor gamma (ROR-gamma) signaling pathway (AID 1159521; active = well fitted curve in the direction sought with a large enough effect in the repeat runs; an effect the other way counts as inactive or inconclusive)
Method in brief: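 Luminescence readout (ONE-Glo, 30 min RT) after 16 h doxycycline induction; loss of signal scored as antagonism. CHO cells with TET-inducible RORγ and RORE-LUC reporter; compounds added 2 h before 1 uM final doxycycline.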

Retinoic acid receptor RXR-alpha (Homo sapiens), sequence (P19793 whole entry, looked up): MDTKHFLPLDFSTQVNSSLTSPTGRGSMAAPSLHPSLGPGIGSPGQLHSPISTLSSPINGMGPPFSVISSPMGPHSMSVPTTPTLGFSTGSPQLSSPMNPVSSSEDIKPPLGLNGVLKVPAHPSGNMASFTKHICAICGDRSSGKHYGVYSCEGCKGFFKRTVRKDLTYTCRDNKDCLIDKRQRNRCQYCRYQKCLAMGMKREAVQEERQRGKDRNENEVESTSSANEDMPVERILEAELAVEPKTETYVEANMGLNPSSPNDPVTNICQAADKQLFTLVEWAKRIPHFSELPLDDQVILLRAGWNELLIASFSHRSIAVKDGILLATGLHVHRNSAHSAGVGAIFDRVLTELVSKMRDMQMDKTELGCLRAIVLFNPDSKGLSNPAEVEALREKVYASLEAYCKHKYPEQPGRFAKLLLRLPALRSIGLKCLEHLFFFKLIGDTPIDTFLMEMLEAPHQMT

CC(CC=O)c1ccccc1 (centres undefined)
inactive: Potency [1] | Potency [2] | Potency [3] | Potency [4] | Potency [5] | Potency [6] | Potency [7] | Potency [8]

Cc1ccc(C(=O)Oc2ccc(C(O)CNC(C)(C)C)cc2OC(=O)c2ccc(C)cc2)cc1 (centres undefined)
inactive: Potency [2] | Potency [3] | Potency [4] | Potency [6]
active: Potency [5] 26.6 µM | Potency [8] 19 µM

Clc1ccc(Cn2c(CN3CCCC3)nc3ccccc32)cc1
inactive: Potency [2] | Potency [3] | Potency [4] | Potency [5] | Potency [6] | Potency [8]

C=CC(=O)OCCOc1ccccc1
inactive: Potency [1] | Potency [2] | Potency [3] | Potency [4] | Potency [5] | Potency [6]

CN1C[C@H]2c3ccccc3Oc3ccc(Cl)cc3[C@@H]2C1
inactive: Potency [1] | Potency [2] | Potency [3] | Potency [4] | Potency [5] | Potency [6]

COc1cccc(N(C)C(=S)Oc2ccc3c(c2)CCCC3)n1
inactive: Potency [1] | Potency [2] | Potency [3] | Potency [4] | Potency [5] | Potency [6] | Potency [7] | Potency [8]

CC(=O)c1ccc2c(c1)N(CCCN(C)C)c1ccccc1S2
inactive: Potency [1] | Potency [2] | Potency [3] | Potency [4] | Potency [5] | Potency [6] | Potency [9]

O=[N+]([O-])c1ccc2[nH]ncc2c1
inactive: Potency [1] | Potency [2] | Potency [3] | Potency [4] | Potency [5] | Potency [6] | Potency [7] | Potency [8]

CCCCCCCCCCCCCCOS(=O)(=O)O
inactive: Potency [2] | Potency [3] | Potency [4] | Potency [5]
active: Potency [6] 54.9 µM | Potency [8] 21.9 µM

Cc1ccc(N=Nc2c(O)c(C(=O)O)cc3ccccc23)c(S(=O)(=O)O)c1
inactive: Potency [1] | Potency [2] | Potency [3] | Potency [4] | Potency [5] | Potency [6]

O=S(c1cc(Cl)cc(Cl)c1O)c1cc(Cl)cc(Cl)c1O
inactive: Potency [1] | Potency [2] | Potency [3] | Potency [4] | Potency [5] | Potency [6]

O=C1[C@H]2CCCC[C@H]2C(=O)N1CCCCN1CCN(c2nsc3ccccc23)CC1
inactive: Potency [1] | Potency [2] | Potency [3] | Potency [4] | Potency [5] | Potency [6] | Potency [7]

C=CCOc1ccccc1OCC(O)CNC(C)C (centres undefined)
inactive: Potency [2] | Potency [3] | Potency [4] | Potency [5] | Potency [6] | Potency [8]

CO[C@@H]1[C@H](OC(=O)/C=C/C=C/C=C/C=C/C(=O)O)CC[C@]2(CO2)[C@H]1[C@@]1(C)O[C@@H]1CC=C(C)C
inactive: Potency [1] | Potency [2] | Potency [3] | Potency [4] | Potency [5] | Potency [6] | Potency [7]

CCCCOC(=O)CCCCCCCC(=O)OCCCC
inactive: Potency [1] | Potency [2] | Potency [3] | Potency [4] | Potency [5] | Potency [7] | Potency [9] | Potency [8]

C/C=C/C(=O)CC
inactive: viability change, negative = cytotoxic [1] 1.57% [at 15.1 µM] | activity, negative = cytotoxic [2] 18.8% [at 15.1 µM] | activation [3] 0.579% [at 15.1 µM] | activity change, negative = cytotoxicity [4] 28.8% [at 15.1 µM] | activity, negative = cytotoxicity [5] 4.4% [at 19 µM] | viability change, negative = cytotoxic [6] -12.1% [at 15.8 µM]

O=C(O)c1ccc(-n2nc(-c3ccccc3O)nc2-c2ccccc2O)cc1
inactive: Potency [1] | Potency [2] | Potency [3] | Potency [4] | Potency [5] | Potency [6] | Potency [7] | Potency [8]

CCN(CC)CCOC(=O)C(Cc1cccc2ccccc12)CC1CCCO1 (centres undefined)
inactive: Potency [1] | Potency [2] | Potency [3] | Potency [4] | Potency [5] | Potency [6]
active: Potency [7] 21.3 µM

O=C1c2ccccc2S(=O)(=O)N1CCCCN1CCN(c2ncccn2)CC1
inactive: Potency [1] | Potency [2] | Potency [3] | Potency [4] | Potency [5] | Potency [6] | Potency [7] | Potency [8]

CCN(CC)c1ccc(C(=C2C=CC(=[N+](CC)CC)C=C2)c2cc(S(=O)(=O)O)ccc2S(=O)(=O)[O-])cc1
active: Potency [5] 13.3 µM
inactive: Potency [2] | Potency [3] | Potency [4] | Potency [7] | Potency [9]

CC(COCCO)OCCO (centres undefined)
inactive: Potency [1] | Potency [2] | Potency [3] | Potency [4] | Potency [5] | Potency [6]

COC(=O)c1ccc(I)cc1S(=O)(=O)NC(=O)Nc1nc(C)nc(OC)n1
inactive: Potency [1] | Potency [2] | Potency [3] | Potency [4] | Potency [5] | Potency [6] | Potency [7] | Potency [8]

CCN(CC)CCNC(=O)c1cc(Br)c(N)cc1OC
inactive: Potency [1] | Potency [2] | Potency [3] | Potency [4] | Potency [5] | Potency [6] | Potency [7]

CCCCNc1ccc(C(=O)OCCOCCOCCOCCOCCOCCOCCOCCOCCOC)cc1
inactive: Potency [1] | Potency [2] | Potency [3] | Potency [4] | Potency [5] | Potency [7] | Potency [9]

CCc1c(C(=O)NN2CCCCC2)nn(-c2ccc(Cl)cc2Cl)c1-c1ccc(Br)cc1
active: Potency [10] 54.5 µM
inactive: Potency [1] | Potency [2] | Potency [3] | Potency [4] | Potency [7] | Potency [8]

S=C([S-])NCCNC(=S)[S-].[Mn+2]
inactive: Potency [1] | Potency [2] | Potency [3] | Potency [4] | Potency [5] | Potency [7]

NCc1ccccc1Sc1ccccc1CO
inactive: Potency [1] | Potency [2] | Potency [3] | Potency [4] | Potency [5] | Potency [7] | Potency [9] | Potency [8]

Brc1c2ccccc2c(Br)c2ccccc12
active: Potency [3] 0.882 µM
inactive: activity, negative = cytotoxic [2] -0.607% [at 6.95 µM] | activity change, negative = cytotoxicity [4] -1.22% [at 6.95 µM] | activity, negative = cytotoxicity [5] 12% [at 8.39 µM] | activation [7] -11.4% [at 6.97 µM] | activity change, negative = cytotoxicity [8] 0.822% [at 6.97 µM]

CC(=O)OC[C@H]1O[C@@H](n2ncc(=O)[nH]c2=O)[C@H](OC(C)=O)[C@@H]1OC(C)=O
active: Potency [10] 1.5 µM
inactive: Potency [1] | Potency [2] | Potency [3] | Potency [4] | Potency [6] | Potency [7] | Potency [8]
